High-throughput results deposited in PubChem by National Center for Advancing Translational Sciences (NCATS).
IL-2 act: activates IL-2 in a cell-based reporter assay; IL-2 activation reporter assay, cell-based qHTS; stimulated with anti-CD3/CD4/CD28 beads; in transgenic mouse T cells; activation, % (series mostly up to about 46 µM); 360,000 tested, 0.065% active; AID 652025; in the data active means activation above about 50%; inconclusive means mostly about 30% to 49%
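Unstimulated transgenic mouse T cells preincubated 60 min with compound, then stimulated with anti-CD3/anti-CD4-coated beads plus anti-CD28 for 18 h at 37 degrees C. IL-2 response read as EGFP and DsRed fluorescence by plate cytometry.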
NPSR antagonist: neuropeptide S receptor (human) antagonism, cAMP; Potency, µM (doses to about 38.3 µM), most hits filed as inhibitors; 220,000 tested, 1% active; CHO-NPSR cells, cAMP TR-FRET, antagonist mode; further: nearly all actives have a fitted effect of over 50% in size
PKM2 act: increases activity of human pyruvate kinase M2; 260,000 tested, 0.34% active; purified PKM2, Kinase-Glo ATP luminescence, activation; response scale: 0% is enzyme alone, no compound; Potency, µM (titrated, usually from 57.5 µM), usual class: activators; further: nearly all actives have a fitted effect of over 55% in size
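Purified hPK-M2 (>95%) run at intermediate activity with 0.1 mM ADP and 0.5 mM PEP in 50 mM imidazole pH 7.2, KCl, MgCl2; 1 h room temperature. ATP formed read by Kinase-Glo luminescence; normalized to uninhibited and no-enzyme controls.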
ClpP mod: qHTS Assay for Activators of ClpP; purified B. subtilis ClpP, FRET peptide cleavage, 20 min; Potency, µM (series often up to 57.5 µM); 340,000 tested, 1.9% active; active means well fitted falling curve with a large enough effect; inconclusive means small, poorly fitted or top-dose-only effect; inactive means no such curve, though single readings can be large or run the other way; further: the source files actives as falling curves though it sought activators and does not explain the sign; nearly all actives have a fitted effect of over 65% in size
Target sequence (P80244 whole entry, looked up): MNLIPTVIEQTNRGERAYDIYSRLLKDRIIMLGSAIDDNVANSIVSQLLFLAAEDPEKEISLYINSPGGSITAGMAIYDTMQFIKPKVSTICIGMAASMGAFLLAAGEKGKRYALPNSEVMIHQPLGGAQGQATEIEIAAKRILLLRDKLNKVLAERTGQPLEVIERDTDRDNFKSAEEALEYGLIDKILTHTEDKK
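Buffer: 100 mM Tris/HCl pH8, 100 mM KCl, 0.05% low protease BSA, 2.5% glycerol, 0.01% Tween-20. ClpP 10 microg/mL final; 20 min RT; delta FRET normalized to ADEP and DMSO controls.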
Large screens that a line does not name were inactive. Shown are actives, neighbours in structure and some others; about 2% of the full set was active somewhere. Unless noted, the call rests on the fitted dose curve; in most records, active means well fitted curve in the direction sought with a large enough effect; inconclusive means small, poorly fitted or top-dose-only effect, or another doubt; inactive means no such curve, though single readings can be large; an effect the other way counts as inactive or inconclusive.

CCOc1cc2c(C#N)c(N3CCNCC3)nc(N)c2c(N)n1	ClpP mod 35.5µM
CC1Cc2ccccc2N1C(=O)/C=C/c1cccc(F)c1 (stereo unspecified)	none (no result: ClpP mod)
COc1ccc(CNc2ncnc3c2[nH]c2ccccc23)cc1	none (no result: ClpP mod)
Cc1c(C(=O)O)oc2c3c(ccc12)OCCO3	ClpP mod 18µM
COC(=O)c1c(-c2ccccc2)c[nH]c1C	none
COc1ccccc1N=Cc1c(C)c(C#N)c2[nH]c3ccccc3n2c1=O	IL-2 act 125.8 (no result: ClpP mod)
Cc1ccc(CNC(=O)c2ccccc2NC(=O)c2nsc3ccccc23)cc1	none (no result: IL-2 act, NPSR antagonist, PKM2 act)
Cc1c(C#N)c2ncn(Cc3ccccn3)c(=O)c2n1-c1ccccc1	ClpP mod 28µM
Clc1ccc(-c2nnc3ccccn23)cc1	ClpP mod 28.2µM
CCc1c(C)nc(SCC(=O)c2cccs2)c(C#N)c1C	none
CCO[C@@H]1OC(C(=O)NCc2ccccc2)=C[C@H](c2cn(C(C)=O)c3ccccc23)[C@H]1CCCO	none
Cc1ccc(NC(=O)Nc2ccccc2F)cc1S(=O)(=O)N1CCOCC1	none (no result: NPSR antagonist, PKM2 act)
O=C(CNC(=S)NC(=O)c1ccc(Br)o1)c1ccccc1	none
N#Cc1nc(-c2ccco2)oc1N1CCC(Cc2ccccc2)CC1	NPSR antagonist inconclusive, ClpP mod 25µM
O=C(Cn1cnc2c(cnn2-c2ccccc2)c1=O)N1CCN(c2ccc(F)cc2)CC1	none
COc1ccc(-c2csc3ncnc(Nc4cccc(F)c4)c23)cc1	none (no result: IL-2 act, NPSR antagonist, PKM2 act)
C=CCSC1=Nc2cc(OC)c(OC)cc2C2=NC(=O)CN12	none
Cc1ccc(/C=C2/SC(=O)NC2=S)o1	NPSR antagonist 13µM (no result: ClpP mod)
CC(=O)N1CCc2cc(S(=O)(=O)Nc3cccc(C(F)(F)F)c3)ccc21	PKM2 act 25µM
CN(C)S(=O)(=O)c1ccc(C(=O)Nc2nnc(Cc3ccccc3)s2)cc1	NPSR antagonist inconclusive, ClpP mod 22.4µM
CCN1CCN(C(=O)Cn2c(-c3cccs3)cc3cc(Cl)ccc32)CC1	ClpP mod 32µM (no result: IL-2 act, NPSR antagonist, PKM2 act)
Cc1cccc(C)c1NC(=O)CSc1nc(C)c(CC(=O)c2ccc(Br)cc2)c(C)c1C#N	NPSR antagonist inconclusive, ClpP mod 28.2µM
COc1cc(C(=O)Nc2ccc(-c3nc4cc(C)ccc4o3)c(O)c2)cc(OC)c1OC	ClpP mod 28µM
CC1(c2ccc(OC(F)F)cc2)NC(=O)N(CC(=O)Nc2ccccc2)C1=O (stereo unspecified)	none (no result: NPSR antagonist, PKM2 act, ClpP mod)
O=C(NCC(O)c1ccccc1)c1ccc(Cl)c(S(=O)(=O)N2CCCCC2)c1 (stereo unspecified)	none (no result: NPSR antagonist)
O=C1CCc2cc(S(=O)(=O)NCc3ccc(Cl)cc3)cc3c2N1CC3	none (no result: NPSR antagonist, PKM2 act)
CCN1C(=O)[C@H]2[C@@H](c3ccc(-c4ccc(OC)cc4)c(OC)c3)N[C@@](Cc3ccccc3)(C(=O)OC)[C@H]2C1=O	ClpP mod 25µM (no result: NPSR antagonist, PKM2 act)
COc1cc2c(cc1[N+](=O)[O-])-c1ccc([N+](=O)[O-])cc1C2=NO	none (no result: NPSR antagonist, PKM2 act)
Oc1ccc(CN2CCCCC2)nc1-c1ccccc1	ClpP mod 35µM
COC(=O)c1[nH]c2ccc(C)cc2c1NC(=O)CN1CCN(Cc2ccccc2)CC1	ClpP mod 14.1µM
Cc1cc(Cl)ccc1OCC(=O)N1CCN(c2ncccn2)CC1	none
COc1ccc2oc(C(=O)OC(C)C(=O)N(C)c3ccccc3)c(C)c2c1 (stereo unspecified)	ClpP mod 22µM (no result: NPSR antagonist, PKM2 act)
Cc1ccc(-n2ncc3c(N4CCCC4)ncnc32)c(C)c1	PKM2 act 25µM
COCCNC(=O)c1c(N)n(/N=C/c2ccc(F)cc2)c2nc3ccccc3nc12	ClpP mod inconclusive
Cc1ccc(S(=O)(=O)N(C)CC(=O)NCCCc2ccccc2)cc1	none (no result: NPSR antagonist)
Cc1c(Br)cccc1NC(=O)c1sccc1-n1cccc1	ClpP mod 8.9µM
Brc1ccccc1C1CC(c2ccccc2)=Nc2ccccc2N1 (stereo unspecified)	none
